Data published in the supplement of paper PMC6279402.
Structures can show the parent of a compound that is named as a salt. ± gives the standard deviation of the averaged measurements.

System: A549
Test: relative viability (normalised to negative control = 1, bortezomib = 0) (fraction); higher = less cytotoxic
Conditions: inflammatory serum-free RHB-A with cytokines + LPS, 5 d + 24 h CellTiter-Blue
[1] = compound 30 nM, GSK126 pretreatment: 5 uM GSK126
[2] = compound 30 nM, GSK126 pretreatment: none (vehicle)
[3] = compound 300 nM, GSK126 pretreatment: 5 uM GSK126
[4] = compound 300 nM, GSK126 pretreatment: none (vehicle)

## CC[C@H](CO)Nc1nc(NCc2ccccc2)c2ncn(C(C)C)c2n1 [ROSCOVITINE; Roscovitine(CYC202); Roscovitine]
[1]
  relative viability: 0.929 ± 0.16
[2]
  relative viability: 0.873 ± 0.12
[3]
  relative viability: 0.963 ± 0.063
[4]
  relative viability: 0.902 ± 0.088

## CO[C@@H](C(=O)N1Cc2[nH]nc(NC(=O)c3ccc(N4CCN(C)CC4)cc3)c2C1)c1ccccc1
[1]
  relative viability: 0.626 ± 0.07
[2]
  relative viability: 0.622 ± 0.05
[3]
  relative viability: 0.488 ± 0.032
[4]
  relative viability: 0.504 ± 0.058

## O=c1cc(N2CCOCC2)oc2c(-c3ccccc3)cccc12
[1]
  relative viability: 0.773 ± 0.033
[2]
  relative viability: 0.819 ± 0.048
[3]
  relative viability: 0.748 ± 0.15
[4]
  relative viability: 0.835 ± 0.068

## CCc1cccc(CC)c1NC(=O)N1Cc2[nH]nc(NC(=O)c3ccc(N4CCN(C)CC4)cc3)c2C1
[1]
  relative viability: 0.891 ± 0.14
[2]
  relative viability: 0.91 ± 0.12
[3]
  relative viability: 0.701 ± 0.13
[4]
  relative viability: 0.557 ± 0.075

## O=C1NC(=O)/C(=C\c2ccc3nccnc3c2)S1
[1]
  relative viability: 0.877 ± 0.1
[2]
  relative viability: 0.854 ± 0.032
[3]
  relative viability: 0.915 ± 0.14
[4]
  relative viability: 0.946 ± 0.17

## Fc1cc(-c2cccc3ncc(-c4cnn(C5CCNCC5)c4)nc23)cc(F)c1CN1CCOCC1
[1]
  relative viability: 0.927 ± 0.076
[2]
  relative viability: 0.889 ± 0.13
[3]
  relative viability: 1.11 ± 0.12
[4]
  relative viability: 1.05 ± 0.15

## Cc1[nH]nc2ccc(-c3cncc(OC[C@@H](N)Cc4ccccc4)c3)cc12
[1]
  relative viability: 0.871 ± 0.14
[2]
  relative viability: 0.766 ± 0.094
[3]
  relative viability: 0.17 ± 0.011
[4]
  relative viability: 0.273 ± 0.056

## CNNCc1ccc(C(=O)NC(C)C)cc1 [Procarbazine hydrochloride; Procarbazine]
[1]
  relative viability: 0.962 ± 0.15
[2]
  relative viability: 0.915 ± 0.14
[3]
  relative viability: 0.997 ± 0.12
[4]
  relative viability: 0.967 ± 0.06

## C[C@@H](Oc1cc(-n2cnc3ccc(CN4CCN(C)CC4)cc32)sc1C(N)=O)c1ccccc1C(F)(F)F
[1]
  relative viability: 0.481 ± 0.028
[2]
  relative viability: 0.326 ± 0.05
[3]
  relative viability: 0.517 ± 0.02
[4]
  relative viability: 0.363 ± 0.072

## NCC(=O)CCC(=O)O [Aminolevulinic acid hydrochloride; Aminolevulinic acid]
[1]
  relative viability: 1.08 ± 0.17
[2]
  relative viability: 0.985 ± 0.1
[3]
  relative viability: 1.05 ± 0.12
[4]
  relative viability: 0.981 ± 0.053

## N#CCNC(=O)c1ccc(-c2ccnc(Nc3ccc(N4CCOCC4)cc3)n2)cc1
[1]
  relative viability: 0.933 ± 0.027
[2]
  relative viability: 0.961 ± 0.042
[3]
  relative viability: 1.22 ± 0.083
[4]
  relative viability: 1.4 ± 0.038

## Cc1ccc(S(=O)(=O)Nc2nc3ccccc3nc2Nc2ccc3nsnc3c2)cc1
[1]
  relative viability: 0.8 ± 0.092
[2]
  relative viability: 0.774 ± 0.06
[3]
  relative viability: 0.748 ± 0.14
[4]
  relative viability: 0.842 ± 0.06

## Nc1ccn([C@@H]2O[C@H](CO)[C@@H](O)[C@@H]2O)c(=O)n1
[1]
  relative viability: 0.833 ± 0.016
[2]
  relative viability: 0.79 ± 0.088
[3]
  relative viability: 0.668 ± 0.094
[4]
  relative viability: 0.475 ± 0.1

## CN1CCN(CCOc2cc(OC3CCOCC3)c3c(Nc4c(Cl)ccc5c4OCO5)ncnc3c2)CC1 [AZD0530(Saracatinib)]
[1]
  relative viability: 0.831 ± 0.073
[2]
  relative viability: 0.827 ± 0.071
[3]
  relative viability: 0.746 ± 0.057
[4]
  relative viability: 0.914 ± 0.038

## C#Cc1cccc(Nc2ncnc3cc(OCCOC)c(OCCO)cc23)c1 [OSI-420 (Desmethyl Erlotinib)]
[1]
  relative viability: 0.944 ± 0.086
[2]
  relative viability: 0.91 ± 0.05
[3]
  relative viability: 0.477 ± 0.047
[4]
  relative viability: 0.505 ± 0.019

## CC(=O)Nc1nc(C)c(-c2ccc(Cl)c(S(=O)(=O)NCCO)c2)s1
[1]
  relative viability: 0.61 ± 0.047
[2]
  relative viability: 0.678 ± 0.015
[3]
  relative viability: 0.487 ± 0.16
[4]
  relative viability: 0.712 ± 0.052

## O=C(NOC[C@H](O)CO)c1ccc(F)c(F)c1Nc1ccc(I)cc1F
[1]
  relative viability: 0.213 ± 0.035
[2]
  relative viability: 0.291 ± 0.011
[3]
  relative viability: 0.108 ± 0.017
[4]
  relative viability: 0.112 ± 0.0091

## CCOc1cc2ncc(C#N)c(Nc3ccc(F)c(Cl)c3)c2cc1NC(=O)/C=C/CN(C)C [Pelitinib]
[1]
  relative viability: 0.562 ± 0.038
[2]
  relative viability: 0.504 ± 0.012
[3]
  relative viability: 0.0719 ± 0.015
[4]
  relative viability: 0.0851 ± 0.02

## COc1cc(OC)c(/C=C/S(=O)(=O)Cc2ccc(OC)c(NCC(=O)O)c2)c(OC)c1
[1]
  relative viability: 0.4 ± 0.058
[2]
  relative viability: 0.303 ± 0.018
[3]
  relative viability: 0.352 ± 0.015
[4]
  relative viability: 0.245 ± 0.035

## CCN1CCN(Cc2ccc(-c3cc4c(N[C@H](C)c5ccccc5)ncnc4[nH]3)cc2)CC1
[1]
  relative viability: 0.695 ± 0.092
[2]
  relative viability: 0.693 ± 0.028
[3]
  relative viability: 0.446 ± 0.042
[4]
  relative viability: 0.414 ± 0.068

## CN(C)c1nc(N(C)C)nc(N(C)C)n1 [Altretamine]
[1]
  relative viability: 0.861 ± 0.011
[2]
  relative viability: 0.87 ± 0.045
[3]
  relative viability: 0.931 ± 0.02
[4]
  relative viability: 0.887 ± 0.095

## CC(C)C[C@H](NC(=O)[C@H](Cc1ccccc1)NC(=O)c1cnccn1)B(O)O [Bortezomib]
[1]
  relative viability: 0.00425 ± 0.0011
[2]
  relative viability: 0.015 ± 0.0062
[3]
  relative viability: 0.00234 ± 0.0024
[4]
  relative viability: 0.00262 ± 0.0014

## O=NN(CCCl)C(=O)NCCCl [Carmustine]
[1]
  relative viability: 0.852 ± 0.1
[2]
  relative viability: 0.858 ± 0.13
[3]
  relative viability: 0.894 ± 0.046
[4]
  relative viability: 0.955 ± 0.072

## Cn1cc(-c2ccc3nnc(C(F)(F)c4ccc5ncccc5c4)n3n2)cn1
[1]
  relative viability: 0.954 ± 0.11
[2]
  relative viability: 0.904 ± 0.029
[3]
  relative viability: 1.001 ± 0.009
[4]
  relative viability: 0.947 ± 0.026

## CNC(=O)c1cc(Oc2ccc(NC(=O)Nc3ccc(Cl)c(C(F)(F)F)c3)cc2)ccn1 [Sorafenib tosylate; Sorafenib; Sorafenib Tosylate]
[1]
  relative viability: 1.12 ± 0.089
[2]
  relative viability: 1.04 ± 0.039
[3]
  relative viability: 1.12 ± 0.18
[4]
  relative viability: 1.1 ± 0.1

## COc1cccc2c1C(=O)c1c(O)c3c(c(O)c1C2=O)C[C@@](O)(C(=O)CO)C[C@@H]3O[C@H]1C[C@H](N)[C@H](O)[C@H](C)O1 [Doxorubicin hydrochloride; 4'-Epiadriamycin; Doxorubicin HCl]
[1]
  relative viability: 0.967 ± 0.022
[2]
  relative viability: 0.9737 ± 0.0065
[3]
  relative viability: 0.454 ± 0.027
[4]
  relative viability: 0.463 ± 0.075

## Nc1ncn([C@H]2C[C@H](O)[C@@H](CO)O2)c(=O)n1 [5-Aza-2'-deoxycytidine; Decitabine]
[1]
  relative viability: 0.841 ± 0.15
[2]
  relative viability: 0.715 ± 0.17
[3]
  relative viability: 0.86 ± 0.18
[4]
  relative viability: 0.836 ± 0.13

## Cc1[nH]c(/C=C2\C(=O)Nc3ccccc32)c(C)c1CCC(=O)O
[1]
  relative viability: 0.78 ± 0.0017
[2]
  relative viability: 0.775 ± 0.032
[3]
  relative viability: 0.786 ± 0.08
[4]
  relative viability: 0.772 ± 0.029
